The values that follow come from PubChem BioAssay (NCI).

Test in all cases: NCI-60 one-dose screen, 48 h (100 = growth as untreated, 0 = no growth, -100 = all killed)
The test system of experiment [1] is NCI-H23 lung. The note with it: 10 µM unless noted.
The test system of experiment [2] is NCI-H226 lung. The note with it: 10 µM unless noted.
For experiment [3], the system named is NCI-H322M lung. The note with it: 10 µM unless noted.
Experiment [4] deals with HOP-62 NSCLC. The note with it: 10 µM unless noted.
The test system of experiment [5] is HOP-92 NSCLC. To be noted: 10 µM.
Experiment [6] relates to NCI-H522 lung. The note with it: 10 µM.
The test system of experiment [7] is A549/ATCC NSCLC. To be noted: 10 µM unless noted.
Experiment [8] concerns 786-0 renal. To be noted: 10 µM unless noted.
Experiment [9] deals with COLO 205 colon. The note with it: 10 µM unless noted.
Experiment [10] concerns DU-145 prostate. To be noted: 10 µM unless noted.
The test system of experiment [11] is K-562 leukemia. The note with it: 10 µM unless noted.
Experiment [12] concerns MALME-3M melanoma. The note with it: 10 µM unless noted.
The subject of experiment [13] is MDA-MB-231 breast. To be noted: 10 µM unless noted.
Experiment [14] deals with RXF 393 renal. The note with it: 10 µM unless noted.
The subject of experiment [15] is SF-268 CNS. To be noted: 10 µM unless noted.
The test system of experiment [16] is SF-295 CNS. The note with it: 10 µM unless noted.
In experiment [17] the test system is SF-539 CNS. To be noted: 10 µM unless noted.
Experiment [18] relates to UACC-257 melanoma. To be noted: 10 µM unless noted.
Experiment [19] has as its system M14 melanoma. The note with it: 10 µM unless noted.

The panel holds about 83,000 compounds, 20% with a hit somewhere; the sample as a whole holds those more often.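 48-hour exposure, single concentration, 96-well plates; percent growth endpoint where 0 means no net growth. Active: below 10.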 Values without a mark were called inactive. Active and inactive are the calls of the source.

Turning to `CCCCN(CCCC)CCCNc1c2c(nc3ccc(Cl)cc13)CCCC2`, the growth in experiment [1] was 82%; in experiment [2] it was 100%; in [3], 95.4%; in experiment [4], 86.6%; in [5], 73.5%; in experiment [6], 80.1%. The growth is 94.6% in experiment [7]; -69.6% (active) in [8]; 77.4% in experiment [9]; 107% in experiment [10]; 72.8% in experiment [11]; 126% in [12]. Further, the growth in experiment [13] is 70.5%; in experiment [14] it was 109%; in experiment [15], 92.3%; in experiment [16], 90.1%; in [17] it was 100%; in experiment [18], 105%. Moreover, the growth in experiment [19] is 98%.

For the molecule `CCCCCCNc1nc(N2CCOCC2)c2[nH]c(NCCCCCC)nc2n1`, the growth is -94.5% (active) in [1]; -82.9% (active) in experiment [2]; -46.7% (active) in [3]; -95.9% (active) in experiment [4]; -77.7% (active) in experiment [5]; -79.8% (active) in experiment [6]. Further, the growth is -90.1% (active) in [7]; -100% (active) in [8]; -64.8% (active) in experiment [9]; -88.1% (active) in experiment [10]; -52.4% (active) in experiment [11]; -62.2% (active) in experiment [12]. Further, the growth in experiment [13] is -94.4% (active); in experiment [14], -84.9% (active); in experiment [15] it was -92.8% (active); in experiment [16], -61.8% (active); in experiment [17], -94.4% (active); in experiment [18], -95.4% (active). In [19], the growth was -98% (active).

`CC(C)(C)C(=O)OCOP(=O)(OCOC(=O)C(C)(C)C)C1CC(O)N(O)C1=O` (stereo unspecified): the growth in experiment [1] is 21%; in [2] it was 71.6%; in [3], 30.5%; in experiment [4], 35.7%; in experiment [5] it was 28.2%; in [6] it was 8.02% (active). The growth is 64.3% in experiment [7]; 14.5% in experiment [8]; 45% in experiment [9]; 44.4% in [10]; 15.2% in experiment [11]; 41.2% in [12]. For the same molecule, the growth in experiment [13] was 42.7%; in [14], 1.26% (active); in experiment [15], 13.3%; in [16], 67%; in experiment [17], 39.3%; in [18], 63.1%. Besides, in experiment [19], the growth is 55.6%.

With `CCCCCN1CCN(C(CC(=O)c2ccccc2)C(=O)c2ccccc2)CC1` (stereo unspecified), the growth is 98.8% in experiment [1]; 103% in [2]; 101% in [3]; 101% in experiment [4]; 83.4% in experiment [5]; 1.49% (active) in experiment [6]. Besides, the growth in experiment [7] was 101%; in experiment [8], 102%; in experiment [9], 55.1%; in experiment [10], 69.1%; in experiment [11], 11.2%; in experiment [12], 50.4%. Further, the growth was 111% in experiment [14]; 91.5% in experiment [15]; 105% in experiment [16]; 110% in [17]; 107% in experiment [18]; 97.6% in [19].

Take `O=C(O)c1ccc(Br)nc1`: the growth is 102% in [1]; 98.4% in experiment [2]; 101% in experiment [3]; 91.6% in [4]; 94.6% in experiment [5]; 87.8% in experiment [6]. Also, the growth is 89.6% in [7]; 100% in experiment [8]; 105% in [9]; 100% in [10]; 100% in [11]; 94.2% in experiment [12]. The growth in experiment [13] was 100%; in experiment [14], 105%; in [15], 95.4%; in [16], 96.9%; in experiment [17], 97.7%; in [18] it was 88.3%. Also, in experiment [19], the growth is 101%.

For the molecule `Cc1nc2ccccc2c(=O)n1-c1cccc(OCc2cn(-c3cccc(O)c3)nn2)c1`, the growth was 95.1% in experiment [1]; 105% in experiment [2]; 101% in experiment [3]; 93.4% in experiment [4]; 81.6% in experiment [5]; 72.1% in experiment [6]. Besides, the growth is 95.3% in experiment [7]; 107% in experiment [8]; 122% in experiment [9]; 100% in experiment [10]; 88.2% in experiment [11]; 104% in experiment [12]. Further, the growth in [13] was 78.3%; in experiment [14] it was 105%; in experiment [15] it was 88.4%; in [16], 93.8%; in experiment [17], 100%; in [18], 94.9%. Further, in experiment [19], the growth was 94.4%.

Turning to `CCCNC(=O)Oc1ccc(/C(=C(/C)Cc2ccc(OC)cc2)c2ccc(OCCN3CCCC3)cc2)cc1`, the growth is 84.1% in experiment [1]; 90.7% in [2]; 86.5% in experiment [3]; 76.8% in experiment [4]; 52.1% in experiment [5]; 71.8% in experiment [6]. Also, the growth is 71.8% in experiment [7]; 70.7% in experiment [8]; 10.1% in experiment [9]; 90.1% in experiment [10]; -11.5% (active) in experiment [11]; 28.9% in [12]. The growth was 57.6% in experiment [13]; 70% in experiment [14]; 72.4% in [15]; 68.7% in experiment [16]; 77.8% in experiment [17]; 73.5% in [18]. The growth in [19] is -52.9% (active).

As to `O=C(C(=O)N1CCOCC1)c1ccc(O[C@H]2O[C@H](CO)[C@@H](O)[C@H](O)[C@@H]2O)cc1`, the growth is 99.9% in experiment [1]; 95.8% in [2]; 91.7% in experiment [3]; 111% in [4]; 102% in [5]; 93.9% in [6]. In addition, the growth is 106% in experiment [7]; 97.1% in experiment [8]; 119% in experiment [9]; 122% in experiment [10]; 106% in experiment [11]; 102% in experiment [12]. Also, the growth was 98.4% in experiment [13]; 103% in experiment [14]; 123% in experiment [15]; 107% in [16]; 99.2% in experiment [17]; 107% in [18]. Also, in experiment [19], the growth is 98.8%.
